# Test results as given in the supplement of paper PMC8728848.
# Shown is part of a subset that was picked to be rich in the strongest signals.
# Experiments:
# Experiment in all cases: glycan array binding signal (z-score within array); higher = stronger binding
# Conditions in all cases: glycan notation: IUPAC condensed, linker removed
# [1] = molecular target: Fuc(a1-2)Gal(b1-3)GlcNAc(b1-2)Man(a1-3)[Fuc(a1-2)Gal(b1-3)GlcNAc(b1-2)Man(a1-6)]Man(b1-4)GlcNAc(b1-4)GlcNAc
# Summary of the method: (§1)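 Negative Z-scores can be read as non-binding. The Z-score is calculated within each array and then averaged across arrays of one protein sequence at different concentrations or buffers and across linkers. Arrays, 3228 in all, were curated from the Consortium for Functional Glycomics database and kept only where the protein sequence was available.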
# [2] = molecular target: Fuc(a1-2)Gal(b1-3)GlcNAc(b1-3)GalNAc
# Summary of the method: as §1
# [3] = molecular target: Fuc(a1-2)Gal(b1-4)GlcNAc6S
# Summary of the method: as §1
# [4] = molecular target: Fuc(a1-2)Gal(b1-4)[Fuc(a1-3)]GlcNAc
# Summary of the method: as §1
# [5] = molecular target: Fuc(a1-2)Gal(b1-4)[Fuc(a1-3)]GlcNAc(b1-2)[Fuc(a1-2)Gal(b1-4)[Fuc(a1-3)]GlcNAc(b1-4)]Man(a1-3)[Fuc(a1-2)Gal(b1-4)[Fuc(a1-3)]GlcNAc(b1-2)Man(a1-6)]Man(b1-4)GlcNAc(b1-4)GlcNAc
# Summary of the method: as §1
# [6] = molecular target: Fuc(a1-2)[Gal(a1-3)]Gal(b1-3)GlcNAc
# Summary of the method: as §1
# [7] = molecular target: Fuc(a1-2)[Gal(a1-3)]Gal(b1-4)GlcNAc(b1-2)Man(a1-3)[Fuc(a1-2)[Gal(a1-3)]Gal(b1-4)GlcNAc(b1-2)Man(a1-6)]Man(b1-4)GlcNAc(b1-4)GlcNAc
# Summary of the method: as §1
# [8] = molecular target: Fuc(a1-2)[GalNAc(a1-3)]Gal(b1-4)Glc
# Summary of the method: as §1
# [9] = molecular target: Fuc(a1-2)[GalNAc(a1-3)]Gal(b1-4)GlcNAc(b1-3)GalNAc
# Summary of the method: as §1
# [10] = molecular target: Fuc(a1-3)[Gal(b1-4)]GlcNAc(b1-2)Man(a1-3)[Fuc(a1-3)[Gal(b1-4)]GlcNAc(b1-2)Man(a1-6)]Man(b1-4)GlcNAc(b1-4)[Fuc(a1-6)]GlcNAc
# Summary of the method: as §1
# [11] = molecular target: Gal(a1-3)Gal(b1-3)GlcNAc(b1-3)GalNAc
# Summary of the method: as §1
# [12] = molecular target: Gal(b1-3)GlcNAc(a1-3)Gal(b1-4)GlcNAc
# Summary of the method: as §1
# [13] = molecular target: Gal(b1-3)GlcNAc(b1-3)Gal(b1-4)[Fuc(a1-3)]GlcNAc
# Summary of the method: as §1
# [14] = molecular target: Gal(b1-3)GlcNAc(b1-3)Gal(b1-4)[Fuc(a1-3)]GlcNAc(b1-6)[Gal(b1-3)GlcNAc(b1-3)]Gal(b1-4)Glc
# Summary of the method: as §1
# [15] = molecular target: Gal(b1-3)GlcNAc(b1-3)GalNAc
# Summary of the method: as §1
# [16] = molecular target: Gal(b1-4)GlcNAc(b1-3)Gal(b1-3)GlcNAc
# Summary of the method: as §1
# [17] = molecular target: Gal(b1-4)GlcNAc(b1-3)Gal(b1-4)GlcNAc(b1-2)[Gal(b1-4)GlcNAc(b1-3)Gal(b1-4)GlcNAc(b1-6)]Man(a1-6)[Gal(b1-4)GlcNAc(b1-3)Gal(b1-4)GlcNAc(b1-2)Man(a1-3)]Man(b1-4)GlcNAc(b1-4)[Fuc(a1-6)]GlcNAc
# Summary of the method: as §1
# [18] = molecular target: Gal(b1-4)GlcNAc(b1-3)Gal(b1-4)GlcNAc(b1-3)Gal(b1-4)GlcNAc(b1-3)Gal(b1-4)GlcNAc(b1-3)Gal(b1-4)GlcNAc(b1-2)Man(a1-3)[Gal(b1-4)GlcNAc(b1-3)Gal(b1-4)GlcNAc(b1-3)Gal(b1-4)GlcNAc(b1-3)Gal(b1-4)GlcNAc(b1-3)Gal(b1-4)GlcNAc(b1-2)Man(a1-6)]Man(b1-4)GlcNAc(b1-4)GlcNAc
# Summary of the method: as §1
# [19] = molecular target: Gal(b1-4)GlcNAc(b1-3)Gal(b1-4)GlcNAc(b1-6)[Gal(b1-3)]GalNAc
# Summary of the method: as §1
# [20] = molecular target: Gal(b1-4)GlcNAc(b1-6)[Gal(b1-4)GlcNAc(b1-3)]GalNAc
# Summary of the method: as §1
# [21] = molecular target: Gal3S(b1-3)GlcNAc
# Summary of the method: as §1
# [22] = molecular target: Gal3S(b1-4)Glc6S
# Summary of the method: as §1
# [23] = molecular target: Gal6S(b1-4)Glc6S
# Summary of the method: as §1
# [24] = molecular target: GalNAc(b1-3)Gal(a1-4)Gal(b1-4)GlcNAc
# Summary of the method: as §1
# [25] = molecular target: GalNAc(b1-3)GlcNAc
# Summary of the method: as §1
# [26] = molecular target: GalNAc3S(b1-4)[Fuc(a1-3)]GlcNAc
# Summary of the method: as §1
# [27] = molecular target: GlcNAc(a1-4)Gal(b1-4)GlcNAc(b1-3)Gal(b1-4)[Fuc(a1-3)]GlcNAc(b1-3)Gal(b1-4)[Fuc(a1-3)]GlcNAc
# Summary of the method: as §1
# [28] = molecular target: GlcNAc(b1-2)[GlcNAc(b1-4)]Man(a1-3)[GlcNAc(b1-2)Man(a1-6)]Man(b1-4)GlcNAc(b1-4)GlcNAc
# Summary of the method: as §1
# [29] = molecular target: GlcNAc(b1-2)[GlcNAc(b1-4)]Man(a1-3)[GlcNAc(b1-4)][GlcNAc(b1-2)Man(a1-6)]Man(b1-4)GlcNAc(b1-4)GlcNAc
# Summary of the method: as §1
# [30] = molecular target: GlcNAc(b1-3)Gal(b1-4)GlcNAc(b1-3)Gal(b1-4)GlcNAc(b1-2)Man(a1-3)[GlcNAc(b1-3)Gal(b1-4)GlcNAc(b1-3)Gal(b1-4)GlcNAc(b1-2)Man(a1-6)]Man(b1-4)GlcNAc(b1-4)GlcNAc
# Summary of the method: as §1
binder,measurement,setting,value
Clec39 (Caenorhabditis elegans) (protein) MTSFYDNSSSSSKPVPLKTSRAQKIQILIFDNWKLILYGAISTLILVLAIMFSTLFFALPAANCDENSEPTKYYTTNAEITTTITTTNQKTTSTASSHLTTISSSATQIYSESSSSSTSQSTFTQSPPEISTTTIAPSDFSCQHGFTLVNNKCWKLVTSNQARPDADKICNGYGGATLFSIKSEQDNRAMIHFVKGQDIDFLWSGLLCSAGEPISCIWDIENGSTANYSNFADGFPNIVYGNCVYFITSGDEAGQWGNEQCGQVMNFVCELPATFQGKDGCKNNYEKSCYLRFDLNLTVPQAQNFCLEKCANLVSIHSANEVRFIMTIYDFIGEILIGALAPAQDFIYWLDGTPANYNNLKFFYNSTCVHMTVAPGMQNVGKWFTRFCTETGKFLCKRSIKNSCT,glycan array binding signal (z-score),[1],2.06
same,glycan array binding signal (z-score),[2],1.86
same,glycan array binding signal (z-score),[3],-0.018
same,glycan array binding signal (z-score),[4],0.187
same,glycan array binding signal (z-score),[5],3.52
same,glycan array binding signal (z-score),[6],-0.274
same,glycan array binding signal (z-score),[7],3.03
same,glycan array binding signal (z-score),[8],2.18
same,glycan array binding signal (z-score),[9],-0.527
same,glycan array binding signal (z-score),[10],4.38
same,glycan array binding signal (z-score),[11],-0.178
same,glycan array binding signal (z-score),[12],-0.68
same,glycan array binding signal (z-score),[13],-0.715
same,glycan array binding signal (z-score),[14],0.976
same,glycan array binding signal (z-score),[15],-0.666
same,glycan array binding signal (z-score),[16],-0.657
same,glycan array binding signal (z-score),[17],0.173
same,glycan array binding signal (z-score),[18],3.63
same,glycan array binding signal (z-score),[19],0.593
same,glycan array binding signal (z-score),[20],5.43
same,glycan array binding signal (z-score),[21],-0.524
same,glycan array binding signal (z-score),[22],0.293
same,glycan array binding signal (z-score),[23],2
same,glycan array binding signal (z-score),[24],1.49
same,glycan array binding signal (z-score),[25],-0.927
same,glycan array binding signal (z-score),[26],1.07
same,glycan array binding signal (z-score),[27],3.59
same,glycan array binding signal (z-score),[28],0.095
same,glycan array binding signal (z-score),[29],0.673
same,glycan array binding signal (z-score),[30],0.778
